This is an account of results in PubChem BioAssay (EPA / NIEHS).

Broadly, the AC50 is the midpoint of the concentration-response curve, whichever way the signal moves.

The source made the active and inactive calls. How the source made its calls: active means hit-call score of the fitted dose curve at least 0.9, where 1 is the maximum; inactive means score below 0.9.

Read-out in this assay: BCL2L11 (gene 10018)
Description: LTEA_HepaRG_BCL2L11: Life Technologies and Expression Analysis (LTEA) Assay for Bcl-2 (BCL2L11) gene using HepaRG (AID 2283473). The note with it: mRNA level, 48 h; actives raise or lower the signal. On the procedure: LTEA_HepaRG is a cell based, multiplexed-readout assay that uses HepaRG, a human liver cell line, with measurements taken at 48 hours after chemical dosing on a 96-well plate.LTEA_HepaRG_BCL2L11 is one of 102 assay component(s) measured in the LTEA HepaRG cell culture assay. It is a marker of Cell proliferation, survival, death.Data from the assay component LTEA_HepaRG_BCL2L11 was analyzed into 1 endpoint. This assay endpoint, LTEA_HepaRG_BCL2L11, was analyzed with bidirectional fitting relative to DMSO as the negative control and baseline of activity. Using a type of inducible reporter, measures of mRNA induction for gain or loss-of-signal activity can be used to understand regulation of transcription factor activity. To generalize the intended target to other relatable targets, this assay endpoint is annotated to the cell cycle intended target family, where the subfamily is Cell proliferation, survival, death.
A total of 1060 chemcials from the ToxCast library were tested in eight-point concentration-response experiments. Cell culture and cytotoxicity assays were conducted at Thermo Fisher Scientific's Custom Services facility (Madison, WI). A single lot of human HepaRG cells (Thermo Fisher Scientific, Frederick, MD) was used for the cell culture experiments. 96-well format collagen type I coated plates of human HepaRG cells were prepared using established methods. Briefly, cryopreserved HepaRG cells were thawed, plated at a density of approximately 100,000 cells/well in HepaRG Thaw, Plate, and General Purpose media (HPRG770, Thermo Fisher Scientific), and incubated for 48 hours. 0.5% DMSO was selected as vehicle control to balance the requisite need of DMSO in HepaRG cultures to maintain differentiation (for example, baseline metabolism, proportions of hepatocytes vs. cholangiocytes), while enabling further hepatic receptor pathway activation (for example, PXR and CAR) in response to chemical exposure. 48 hours after plating, the culture medium was replaced with HepaRG Serum-Free Incudtion Media. Cells were exposed to each test chemical in duplicate and maintained in CO2 incubators for another 48 hours. Chemical plates were thawed to room temperature and 200x concentrations of treatment groups were prepared. 8-point conentration-reponse curves were made with the highest exposure at 100 uM, followed by half-log dilutions, all in 0.5% DMSO. Each test plate contained variouse controls, induction positive controls (1mM phenobarbital), cytotoxicity positive controls ([…] aflatoxin B1), vehicle controls (0.5% DMSO), and total lysis controls (0.5% DMSO). Cell morphology images were taken using an Essen IncuCyte FLR automated microscope, with six 96-well plates imaged in about 24 minutes. Images were captured and exported and JPEG files. Spent culture media was transfered to black-well plates for the LDH assay, and remaining media was sorted at -80 C for later use. Cells were treated with RLT buffer and frozen until shipped for gene expression analysis. Total RNA was isolated from the cell suspension in 75 uL of Buffer RLT (Qiagen, Germantown, MD 20874) by Quintiles/Expression Analysis (Durham, NC) using a custom isolation procedure. Total RNA from each plate well was transferred to a preamplification plate. Fluidigm's 96.96 Dynamic ArrayTM (Fluidigm, Amsterdam, the Netherlands) technology was used for gene expression analyses by quantitative reverse transcription polymerase chain reaction (qRT-PCR, performed by Quintiles/Expression Analysis, Durham, NC)89. Standard TaqManTM Assays (Applied Biosystems/ThermoFisher Scientific, Foster City, CA) were used to assess the expression of 93 genes selected based on their selectivity and sensitivity to important hepatic receptors known to be modulated by environmental chemicals; importance in human hepatocyte functionality; and hepatotoxicity. […]
For the compound `CCCCCCCCCCCC[N+](C)(C)C`, the half-maximal activity concentration (AC50) was 90.3 µM (active).
Regarding `CCN(Cc1cccc(S(=O)(=O)O)c1)c1ccc(C(=C2C=CC(=[N+](CC)Cc3cccc(S(=O)(=O)O)c3)C=C2)c2ccccc2S(=O)(=O)[O-])cc1`, the compound was called inactive.
Same read-out and setting: to `Cc1cn([C@H]2C[C@H](N=[N+]=[N-])[C@@H](CO)O2)c(=O)[nH]c1=O` belongs “inactive”; to `Cc1occc1C(=O)Nc1ccc(C(=O)N2CCC(F)(F)/C(=C\C(=O)N3CCC(N4CCCCC4)CC3)c3ccccc32)cc1`, “inactive”.
With `Oc1ccc2ccccc2c1`, the call was inactive.
Regarding `CCCCCCCCCCCO`, the compound was classed as inactive.
Still for that read-out and setting: the value for `O=C(O)c1ccccc1C(=O)OCc1ccccc1` was “inactive”.
The same measure, in the same setting: the value for `O=C1c2ccccc2C(=O)N1CCc1noc(-c2ccc(CN3CCCCCC3)s2)n1` was “inactive”; that for `CCCCCCCCCCCCO` was “inactive”; that for `O=C1CCC(C2CCCCC2)CC1` was “inactive”.
`CCCC(=O)OCCC(C)C`: the outcome was inactive.
As for `C[C@]12CC[C@@H]3c4ccc(O)cc4CC[C@H]3[C@@H]1CCC2=O`, the call was inactive.
On to `Clc1cc(Cl)c2c(c1)N=C1CCCCCN1C2`, for which the compound was called inactive.
`COc1cc(C(=O)NC2CCN(C)CC2)ccc1Nc1ncc2c(n1)N(C1CCCC1)CC(F)(F)C(=O)N2C`: the AC50 was 46.5 µM (active).
Turning to `Clc1ccccc1C(c1ccccc1)(c1ccccc1)n1ccnc1`, the AC50 was 50 µM (active).
With `OCCO`, the result was inactive.
Take `CN(C)c1ccc(C(=C2C=CC(=[N+](C)C)C=C2)c2ccc(N(C)C)cc2)cc1`: the AC50 is 23.5 µM (active).
As for `CCO[Si](CCCNC(N)=O)(OCC)OCC`, the compound was called inactive.
`Oc1ccccc1`: the compound was classed as inactive.
Turning to `Cc1cc(F)ccc1-c1cc(N2CC[C@@H](O)[C@H]2CO)ncc1N(C)C(=O)C(C)(C)c1cc(C(F)(F)F)cc(C(F)(F)F)c1`, the AC50 is 52.7 µM (active).
`CC1(C)NC(=O)N(c2ccc([N+](=O)[O-])c(C(F)(F)F)c2)C1=O`: the call was inactive.
As for `OC12N=C(c3ccccc3)SC1Cc1cc(Cl)ccc12` (stereo not given), the AC50 was 2.86 µM (active).
With `O=CCCCC=O`, the call was inactive.
In the case of `Cc1oc2c(NC(=O)c3c(Cl)cccc3Cl)cccc2c1C(C)(C)O`, the outcome was inactive.
On the same count and under the same terms, the value for `CCCCCCCC[Si](OCC)(OCC)OCC` was “inactive”; that for `O=C(O)Cn1c(=O)n(Cc2ccc(Br)cc2F)c(=O)c2ccc(Cl)cc21` was “inactive”; that for `CC[C@H](NC(=O)c1cc(F)ccc1NS(=O)(=O)c1cccc2cccnc12)c1ccccc1` was “inactive”.
Same read-out and setting: the value for `O=C(O)c1ccccc1-n1cc(C(=O)O)c(=O)c2cc(Nc3c(F)cc(F)cc3Cl)c(Cl)cc21` was “inactive”; that for `O=c1c(-c2ccc(O)cc2)coc2cc(O)cc(O)c12` was “inactive”; that for `Cc1ccc(C(C)C)cc1` was “inactive”.
For the compound `O=C(OCCCCCCOC(=O)c1ccccc1)c1ccccc1`, the compound was called inactive.
Same read-out and setting: to `CO[C@H]1/C=C/O[C@@]2(C)Oc3c(C)c(O)c4c(O)c(c(/C=N/N5CCN(C)CC5)c(O)c4c3C2=O)NC(=O)/C(C)=C\C=C\[C@H](C)[C@H](O)[C@@H](C)[C@@H](O)[C@@H](C)[C@H](OC(C)=O)[C@@H]1C` belongs “inactive”.
Same read-out and setting: the value for `COc1cccc([C@H](O)C2CCN(CCc3ccc(F)cc3)CC2)c1OC` was “inactive”; that for `CC(C)(O)c1ccc(CNC(=O)c2cccnc2Oc2ccc3nonc3c2)cc1` was “inactive”.
Take `c1ccc(C[n+]2cccc3ccccc32)cc1`: the AC50 is 32.4 µM (active).
As to `CN1C(=O)N(c2ccccc2Br)Cc2cnc(Nc3ccc4c(c3)OCC(CO)O4)nc21` (stereo not given), the compound was classed as inactive.
On to `NC(=O)c1nc(-c2cccc(-c3cc(F)ccc3OCC(F)(F)C(F)(F)F)c2)n[nH]1`, for which the concentration at half-maximal activity (AC50) is 74.2 µM (active).
Take `CCOC(=O)O[C@H](C)OC(=O)c1ccc2c(c1)cc(C(=O)NC1CCN(C(C)C)CC1)n2Cc1cc(-c2ccc(Cl)s2)on1`: the result was inactive.
On the same count and under the same terms, to `Cc1ccc2oc(CN(Cc3ccccc3)C(=O)Nc3c(F)cc(F)cc3F)c(-c3ccc(Cl)cc3)c2c1` belongs “inactive”.
For the compound `O=c1ccc2ccccc2o1`, the compound was called inactive.
